Reference: PubChem BioAssay (NCATS)
Values joined by “and” are separate entries in the source; they are usually repeats but may differ in a detail not shown here. Identical values can stand only once. Records with an inconclusive call do not appear. Where a call stands in place of a potency, no number is given. Active and inactive are the calls of the source. Calls come from the whole dose curve; as a rule, active = well fitted curve in the direction sought with a large enough effect; inconclusive = small, poorly fitted or top-dose-only effect, or another doubt; inactive = no such curve, though single readings can be large; an effect the other way counts as inactive or inconclusive.

What was measured:
[1] = qHTS Screen of the MIPE 4.0 Collection Against Ewings Sarcoma (RDES) (AID 1259252); note: nearly all actives have a fitted effect of over 35% in size; note: potency is the fitted concentration of half-maximal effect
Outline: (§1)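 Measured: ATP luminescence (CellTiter-Glo) 10 min after reagent addition, following 48 h drug treatment. Relative luciferase units converted to percent activity, with no-cell wells as full and DMSO wells as zero inhibition.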

[2] = qHTS Screen of the MIPE 4.0 Collection Against Ewings Sarcoma (TC71) (AID 1259253); note: nearly all actives have a fitted effect of over 40% in size; note: potency is the fitted concentration of half-maximal effect
Outline: as §1

[3] = qHTS Screen of the MIPE 4.0 Collection Against Ewings Sarcoma (EW8) (AID 1259255); note: nearly all actives have a fitted effect of over 35% in size; note: potency is the fitted concentration of half-maximal effect
Outline: as §1

[4] = qHTS assay to identify small molecule inhibitors of chordoma cells - UCH-2 (AID 1259356); note: series mostly up to about 46 µM
[5] = P-glycoprotein substrates identified in KB-3-1 adenocarcinoma cell line, qHTS therapeutic library screen (AID 1346986); note: nearly all actives have a fitted effect of over 60% in size
Outline: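 Using luminescence to quantify ATP, parental and P-gp-overexpressing KB cells were compared after 72 h compound titration. KB-8-5-11 was also run with the P-gp inhibitor tariquidar.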

[6] = P-glycoprotein substrates identified in KB-8-5-11 adenocarcinoma cell line, qHTS therapeutic library screen (AID 1346987); note: nearly all actives have a fitted effect of over 65% in size; note: potency is the fitted concentration of half-maximal effect
Outline: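 In this qHTS, P-gp-rich KB-8-5-11 cells received library compounds across a concentration range. Viability was quantified by luminescence after 72 h at 37 degree C.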

[7] = NS1 protein of Zika virus - qHTS assay to identify small molecule inhibitors in human HEK 293 cells (AID 1347053); note: nearly all actives have a fitted effect of over 55% in size; note: potency is the fitted concentration of half-maximal effect
Outline: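 In this cell-based screen, HEK 293 cultures received compound for one hour before Zika MR766 at MOI = 0.5. NS1 was quantified 24 hours later by TR-FRET, normalized to virus-free wells and infected wells.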

[8] = Identifying Small Molecule Inhibitors of Pancreatic Cancer Stem Cells (A2780, Spheroid) (AID 1259357); settings: Potency: A2780 spheroid viability; note: potency is the fitted concentration of half-maximal effect;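 note: spheroids pre-formed over 14 days in stem cell medium on hydrogel; compound exposure lasted 48 h before the ATP luminescence read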
Outline: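 Endpoint: ATP-based luminescence, 48 h drug exposure. Bortezomib at 9.2 uM final as full-kill control; DMSO vehicle as negative control; activity normalized between vehicle and cell-free wells.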

[9] = Identifying Small Molecule Inhibitors of Pancreatic Cancer Stem Cells (Panc1, Spheroid) (AID 1259359);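 note: potency is the fitted concentration of half-maximal effect; compound exposure lasted 48 h before reading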
Outline: (§2)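 Adherent (2D) versus sphere (3D) formats; spheres generated 14 d in SCM beforehand. Compound transferred by pin tool after 4 h, 48 h incubation, CellTiter-Glo endpoint.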

[10] = Identifying Small Molecule Inhibitors of Pancreatic Cancer Stem Cells (A278, Adherent) (AID 1259361);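 note: viability read after 48 h compound exposure; nearly all actives have a fitted effect of over 35% in size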
Outline: (§3)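 After a 4 h attachment period, compounds were pinned into wells and cultures held 48 h under standard incubator conditions. Viability was then measured as CellTiter-Glo luminescence following 10 min at room temperature.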

[11] = Identifying Small Molecule Inhibitors of Pancreatic Cancer Stem Cells (Panc1, Adherent) (AID 1259362); settings: Potency: viability; note: potency is the fitted concentration of half-maximal effect
Outline: as §2

[12] = Identifying Small Molecule Inhibitors of Pancreatic Cancer Stem Cells (SN12C, Adherent) (AID 1259358);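 note: cell survival measured after 48 h of compound exposure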
Outline: as §3

[13] = qHTS Screen of the MIPE 4.0 Collection Against Ewings Sarcoma (TC32) (AID 1259256); note: nearly all actives have a fitted effect of over 45% in size; note: potency is the fitted concentration of half-maximal effect
Outline: as §1

CC(C)CN(C[C@@H](O)[C@H](Cc1ccccc1)NC(=O)O[C@H]1CO[C@H]2OCC[C@H]21)S(=O)(=O)c1ccc(N)cc1
Potency [1]: 2.09 µM (active) | Potency [2]: 3.72 µM (active) | Potency [3]: 1.32 µM (active) | outcome [4]: inactive | Potency [5]: inactive | Potency [6]: inactive | Potency [7]: inactive

CN(C)CCN(C)C(=O)c1ccc(NC(=O)Nc2ccc(-c3nc(N4CCOCC4)c4ccn(CC(F)(F)F)c4n3)cc2)cc1
Potency [1]: 0.0187 µM (active) | Potency [2]: 0.0743 µM (active) | Potency [3]: 0.0209 µM (active) | Potency [8]: 0.418 µM (active) | Potency [9]: 6.62 µM (active) | IC50 (viability decrease) [10]: 0.0418 µM (active) | Potency [11]: 14.8 µM (active) | Potency [6]: inactive | Potency [7]: 3.32 µM (active)

CC(O)=C(C#N)C(=O)Nc1ccc(C(F)(F)F)cc1
Potency [1]: 23.5 µM (active) | Potency [2]: 18.7 µM (active) | Potency [3]: 20.9 µM (active) | Potency [12]: inactive | IC50 (viability decrease) [10]: 16.6 µM (active) | Potency [11]: inactive | Potency [7]: 13.2 µM (active)

C[C@]12CCC3=C4CCC(=O)C=C4CC[C@@H]3[C@H]1CC[C@@]2(O)CC#N
Potency [1]: inactive | Potency [2]: inactive | Potency [3]: inactive | Potency [13]: inactive | Potency [7]: inactive

CC(=O)OCC(=O)[C@@]12OC(C)(C)O[C@H]1C[C@H]1[C@@H]3C[C@H](F)C4=CC(=O)C=C[C@]4(C)[C@@]3(F)[C@@H](O)C[C@@]12C
Potency [1]: inactive | Potency [2]: inactive | Potency [3]: inactive | Potency [13]: inactive

COc1cc([C@@H]2c3cc4c(cc3[C@@H](O[C@@H]3O[C@@H]5CO[C@@H](C)O[C@@H]5[C@H](O)[C@@H]3O)[C@H]3COC(=O)[C@H]23)OCO4)cc(OC)c1O
Potency [1]: 1.05 µM (active) | Potency [2]: 0.59 µM (active) | Potency [3]: 0.148 µM (active) | Potency [13]: inactive | Potency [7]: 1.18 µM (active)

CCC(C)SSc1ncc[nH]1 (stereo not given)
Potency [1]: 23.5 µM (active) | Potency [2]: 26.4 µM (active) | Potency [3]: 11.8 µM (active)

COc1ccc(-c2nc3ccc(C4=NNC(=O)CC4C)cc3[nH]2)cc1 (stereo not given)
Potency [1]: inactive | Potency [2]: inactive | Potency [3]: inactive | outcome [4]: inactive | Potency [6]: inactive | Potency [7]: inactive

COc1cc2c(cc1Cc1cccc(Cl)c1F)c(=O)c(C(=O)O)cn2[C@H](CO)C(C)C
Potency [1]: 26.4 µM (active) | Potency [2]: 20.9 µM (active) | Potency [3]: 23.5 µM (active)

CN1CCN(c2ncc(-c3cc(Cl)cc(Cl)c3Cl)c(N)n2)CC1
Potency [1]: inactive | Potency [2]: 16.6 µM (active) | Potency [3]: inactive | Potency [13]: inactive | Potency [7]: inactive

C#CCN(C)CC1=Cc2ccccc2Oc2ccccc21
Potency [1]: inactive | Potency [2]: inactive | Potency [3]: inactive

C[C@@H]1[C@H](O)[C@@H](C)C=CC=CC=CC=CC=CC=CC=C[C@H](O[C@@H]2O[C@H](C)[C@H](O)[C@H](N)[C@@H]2O)C[C@@H]2O[C@](O)(C[C@@H](O)C[C@@H](O)[C@H](O)CC[C@@H](O)C[C@@H](O)CC(=O)O[C@H]1C)C[C@H](O)[C@@H]2C(=O)O
Potency [1]: 0.105 µM (active) | Potency [2]: 0.372 µM (active) | Potency [3]: 1.18 µM (active) | Potency [13]: 0.743 µM (active) | Potency [7]: inactive

CC(C)CN(C[C@H](O)[C@H](Cc1ccccc1)NC(=O)O[C@H]1CCOC1)S(=O)(=O)c1ccc(N)cc1
Potency [1]: 16.6 µM (active) | Potency [2]: 18.7 µM (active) | Potency [3]: 18.7 µM (active) | Potency [5]: inactive | Potency [6]: inactive | Potency [7]: inactive

CNC1[C@H](O)C(O[C@@H]2C(O)C(O[C@H]3O[C@H]([C@@H](C)NC)CC[C@H]3N)[C@@H](N)C[C@H]2N)OC[C@]1(C)O (stereo not given in full)
Potency [1]: inactive | Potency [2]: inactive | Potency [3]: inactive | Potency [13]: inactive

COc1cccc(OC)c1-c1cc(C(=O)NC2(C(=O)O)C3CC4CC(C3)CC2C4)nn1-c1ccnc2cc(Cl)ccc12 (stereo not given)
Potency [1]: inactive | Potency [2]: inactive | Potency [3]: inactive | Potency [8]: inactive | Potency [12]: inactive | IC50 (viability decrease) [10]: 20.9 µM (active) | Potency [11]: inactive | Potency [5]: inactive | Potency [6]: inactive | Potency [7]: inactive

Oc1cc(O)cc(C=Cc2ccc(O)c(O)c2)c1
Potency [1]: 20.9 µM (active) | Potency [2]: 18.7 µM (active) | Potency [3]: 18.7 µM (active)

N#Cc1c(N(CC(=O)O)CC(=O)O)sc(C(=O)O)c1CC(=O)O
Potency [1]: inactive | Potency [2]: inactive | Potency [3]: inactive | outcome [4]: inactive | Potency [6]: inactive | Potency [7]: inactive

C=C1[C@H](n2cnc3c(=O)[nH]c(N)nc32)C[C@H](O)[C@H]1CO
Potency [1]: 9.35 µM (active) | Potency [2]: 14.8 µM (active) | Potency [3]: 13.2 µM (active) | Potency [13]: inactive | Potency [7]: inactive

COC1CCC(C(=O)c2ccc3nc4c(cc3c2)CCCO4)CC1 (stereo not given)
Potency [1]: 13.2 µM (active) | Potency [2]: 16.6 µM (active)

O=C(O)CCNc1cc(N2CCc3ccccc3CC2)nc(-c2ccccn2)n1
Potency [1]: 26.4 µM (active) | Potency [2]: 26.4 µM (active) | Potency [3]: inactive | Potency [5]: inactive | Potency [6]: inactive

Nc1ccc(-c2ccc3ncc4ccc(=O)n(-c5cccc(C(F)(F)F)c5)c4c3c2)cn1
Potency [1]: 0.0148 µM (active) | Potency [2]: 0.0083 µM (active) | Potency [3]: 0.0066 µM (active) | Potency [8]: 0.743 µM (active) | Potency [12]: inactive | Potency [6]: 1 nM (active) and 36.6 nM (active) | Potency [7]: 0.0418 µM (active)
